Results from PubChem BioAssay (NCI).
This is part of a sample that, as a whole, favours compounds with a hit. Of some 79,000 tested, about 15% had one in any assay. The source made the active and inactive calls. Rule as the data show it: active = growth inhibition above about 70%; inactive = the rest.

What was measured:
[1] = NCI Yeast Anticancer Drug Screen. Data for the wt1 strain (AID 149);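 also: 0% = growth of vehicle-treated wt1 cultures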; conditions: S. cerevisiae wt1 strain (SPY 50644) growth inhibition, active compounds read high
How it was run: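 Readout: yeast growth inhibition, normalised to vehicle controls, in the wt1 strain exposed to test compounds.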

[2] = NCI Yeast Anticancer Drug Screen. Data for the rad50EPP+ strain (AID 151);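 also: 0% = growth of vehicle-treated control cultures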; conditions: S. cerevisiae rad50 mutant strain, active compounds read high
How it was run: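 Genetically defined yeast (rad50EPP+, DNA damage repair alteration) is grown with compound, and inhibition of growth is expressed relative to vehicle-treated controls.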

[3] = NCI Yeast Anticancer Drug Screen. Data for the mgt1 strain (AID 153); conditions: S. cerevisiae mgt1 mutant growth inhibition, active compounds read high
How it was run: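 In the mgt1 strain, test compounds were added and growth inhibition was determined relative to vehicle-treated controls.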

[4] = NCI Yeast Anticancer Drug Screen. Data for the rad50 strain (AID 155);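 also: 0% = growth of vehicle-only cultures of the same strain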; conditions: S. cerevisiae rad50 strain growth inhibition, active compounds read high
How it was run: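 Compounds were tested on a yeast strain with an engineered DNA damage repair alteration; the reported value is growth inhibition normalised to vehicle treatment.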

[5] = NCI Yeast Anticancer Drug Screen. Data for the mec2-1 strain (AID 157); conditions: S. cerevisiae mec2-1 strain, active compounds read high
How it was run: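 Each compound was tested on mec2-1 yeast, a strain altered in DNA damage repair or cell cycle control. Growth inhibition is reported relative to vehicle.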

[6] = NCI Yeast Anticancer Drug Screen. Data for the rad14 strain (AID 159);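 also: 0% = growth of vehicle-treated control cultures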; conditions: S. cerevisiae rad14 strain growth inhibition, active compounds read high
How it was run: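 Compound-treated yeast with a defined DNA-repair lesion; growth inhibition normalised to vehicle-treated cultures.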

[7] = NCI Yeast Anticancer Drug Screen. Data for the sgs1 mgt1 strain (AID 161);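 also: 0% = growth of cultures given vehicle only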; conditions: S. cerevisiae sgs1 mgt1 strain, active compounds read high
How it was run: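 Inhibition of yeast growth, normalised to vehicle-treated controls, is reported for a strain bearing genetic alterations in DNA damage repair.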

[8] = NCI Yeast Anticancer Drug Screen. Data for the CLN2oe strain (AID 163);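 also: 0% = growth of vehicle-only control cultures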; conditions: S. cerevisiae CLN2oe strain, active compounds read high
How it was run: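 First, the altered yeast strain was treated with each compound; second, its growth was measured; finally, inhibition was derived by comparison with vehicle controls.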

[9] = NCI Yeast Anticancer Drug Screen. Data for the cln2 rad14 strain (AID 165);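 also: 0% = growth equal to vehicle treated cultures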; conditions: S. cerevisiae cln2 rad14 strain, active compounds read high
How it was run: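 Test compounds were added to cln2 rad14 yeast cultures; inhibition of growth was then determined by comparison with vehicle treatment.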

[10] = NCI Yeast Anticancer Drug Screen. Data for the bub3 strain (AID 167); conditions: S. cerevisiae bub3 mutant strain, active compounds read high
How it was run: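 Growth of a checkpoint-deficient yeast mutant is measured after compound exposure. Values represent inhibition relative to vehicle.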

[11] = NCI Yeast Anticancer Drug Screen. Data for the wt2 strain (AID 169);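 also: 0% = growth of vehicle-treated yeast cultures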; conditions: S. cerevisiae wt2 strain growth inhibition, active compounds read high
How it was run: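 The panel's yeast strains carry defined changes in DNA repair or cell cycle genes. Each strain is grown with compound, and growth loss is scored relative to vehicle.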

[12] = NCI Yeast Anticancer Drug Screen. Data for the mlh1 strain (AID 171);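 also: 0% = growth of vehicle-treated control cultures of the same strain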; conditions: S. cerevisiae mlh1 strain growth inhibition, active compounds read high
How it was run: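 Inhibition values reflect reduced yeast growth in the presence of compound, referenced to vehicle controls, using a strain chosen for its alteration in DNA repair or cell cycle control.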

[13] = NCI Yeast Anticancer Drug Screen. Data for the sgs1 strain (AID 173);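 also: 0% = growth of vehicle-only control cultures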; conditions: S. cerevisiae sgs1 mutant, active compounds read high
How it was run: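 Vehicle-treated cultures served as reference for growth inhibition of a yeast strain altered in DNA damage repair or cell cycle control after compound exposure.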

[14] = NCI Yeast Anticancer Drug Screen. Data for the mlh1 rad18 strain (AID 175); conditions: S. cerevisiae mlh1 rad18 strain growth inhibition, active compounds read high
How it was run: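 Inhibition values reflect reduced growth of mutant yeast versus vehicle-treated controls following compound exposure; the mutations affect DNA damage repair.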

[15] = NCI Yeast Anticancer Drug Screen. Data for the rad18 strain (AID 177); conditions: S. cerevisiae rad18 mutant growth inhibition, active compounds read high
How it was run: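 Steps: expose repair-mutant yeast to compound; measure growth; express as inhibition relative to vehicle control.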

[16] = at 5.0 µM (retest, dose inferred, filed as 0.5)
[17] = at 50.0 µM (retest, dose inferred, filed as 5.0)

Measured: growth inhibition

CN(C)CCNC(=O)c1cccc2nc3c4ccccc4c4ccccc4c3nc12
inactive: [1]; at 1.2 µM -1% | [1]; at 3.7 µM 2% | [1]; at 11.0 µM 28% | [2]; at 1.2 µM 6% | [2]; at 3.7 µM 25% | [3]; at 1.2 µM 1% | [3]; at 3.7 µM 1% | [3]; at 11.0 µM 43% | [4]; at 1.2 µM -9% | [4]; at 3.7 µM -24% | [4]; [16] 65% | [5]; at 1.2 µM 0% | [5]; at 3.7 µM 1% | [5]; [16] 8% | [5]; at 11.0 µM 35% | [6]; at 1.2 µM 3% | [6]; at 3.7 µM 8% | [6]; at 11.0 µM 67% | [7]; [16] 17% | [8]; at 1.2 µM 0% | [8]; at 3.7 µM -3% | [8]; at 11.0 µM 29% | [9]; [16] 18% | [10]; at 1.2 µM -1% | [10]; at 3.7 µM 2% | [10]; [16] 7% | [11]; at 1.2 µM 1% | [11]; at 3.7 µM 9% | [11]; at 11.0 µM 29% | [12]; at 1.2 µM 1% | [12]; at 3.7 µM 2% | [12]; at 11.0 µM 53% | [13]; at 1.2 µM 1% | [13]; at 3.7 µM 4% | [14]; [16] 40% | [15]; at 1.2 µM 5% | [15]; at 3.7 µM 11%
active: [1]; at 33.0 µM 97% | [1]; at 100.0 µM 95% | [2]; at 11.0 µM 90% | [2]; at 33.0 µM 96% | [2]; at 100.0 µM 93% | [3]; at 33.0 µM 99% | [3]; at 100.0 µM 95% | [4]; at 11.0 µM 98% | [4]; at 33.0 µM 98% | [4]; [17] 96% | [4]; at 50.0 µM 96.7% | [4]; at 100.0 µM 91% | [5]; at 33.0 µM 99% | [5]; [17] 96% | [5]; at 50.0 µM 95.8% | [5]; at 100.0 µM 94% | [6]; at 33.0 µM 98% | [6]; at 100.0 µM 95% | [7]; [17] 97% | [7]; at 50.0 µM 96.2% | [8]; at 33.0 µM 97% | [8]; at 100.0 µM 92% | [9]; [17] 95% | [9]; at 50.0 µM 95% | [10]; at 11.0 µM 93% | [10]; at 33.0 µM 97% | [10]; [17] 96% | [10]; at 50.0 µM 95.4% | [10]; at 100.0 µM 92% | [11]; at 33.0 µM 97% | [11]; at 100.0 µM 94% | [12]; at 33.0 µM 98% | [12]; at 100.0 µM 94% | [13]; at 11.0 µM 73% | [13]; at 33.0 µM 98% | [13]; at 100.0 µM 95% | [14]; [17] 97% | [14]; at 50.0 µM 95.2% | [15]; at 11.0 µM 72% | [15]; at 33.0 µM 98% | [15]; at 100.0 µM 93%

O=S(=O)(Oc1c(Cl)cc(Cl)cc1Cl)c1ccccc1
inactive: [1]; at 1.2 µM -4% | [1]; at 3.7 µM -7% | [1]; at 11.0 µM -9% | [1]; at 33.0 µM -11% | [1]; at 100.0 µM -5% | [2]; at 1.2 µM 8% | [2]; at 3.7 µM 23% | [2]; at 11.0 µM 37% | [3]; at 1.2 µM -3% | [3]; at 3.7 µM -5% | [3]; at 11.0 µM -2% | [3]; at 33.0 µM 9% | [3]; at 100.0 µM 30% | [4]; at 1.2 µM 0% | [4]; at 3.7 µM 3% | [4]; [16] 8% | [4]; at 11.0 µM 10% | [4]; at 33.0 µM 14% | [4]; [17] 12% | [4]; at 50.0 µM 10.2% | [4]; at 100.0 µM 14% | [5]; at 1.2 µM -4% | [5]; at 3.7 µM -1% | [5]; [16] -9% | [5]; at 11.0 µM 1% | [5]; at 33.0 µM 4% | [5]; [17] 20% | [5]; at 50.0 µM 40.5% | [5]; at 100.0 µM 13% | [6]; at 1.2 µM 0% | [6]; at 3.7 µM 0% | [6]; at 11.0 µM 8% | [6]; at 33.0 µM 11% | [6]; at 100.0 µM 12% | [7]; [16] 2% | [7]; [17] 47% | [7]; at 50.0 µM 66.3% | [8]; at 1.2 µM -1% | [8]; at 3.7 µM -4% | [8]; at 11.0 µM -14% | [8]; at 33.0 µM -14% | [8]; at 100.0 µM -8% | [9]; [16] -18% | [9]; [17] 20% | [9]; at 50.0 µM -33.5% | [10]; at 1.2 µM -1% | [10]; at 3.7 µM -4% | [10]; [16] 0% | [10]; at 11.0 µM -2% | [10]; at 33.0 µM 0% | [10]; [17] -8% | [10]; at 50.0 µM 55.4% | [10]; at 100.0 µM 14% | [11]; at 1.2 µM -1% | [11]; at 3.7 µM -4% | [11]; at 11.0 µM -7% | [11]; at 33.0 µM -2% | [11]; at 100.0 µM 10% | [12]; at 1.2 µM -1% | [12]; at 3.7 µM -2% | [12]; at 11.0 µM -10% | [12]; at 33.0 µM 13% | [12]; at 100.0 µM 28% | [13]; at 1.2 µM -3% | [13]; at 3.7 µM -1% | [13]; at 11.0 µM 11% | [13]; at 33.0 µM 22% | [13]; at 100.0 µM 11% | [14]; [16] -7% | [14]; [17] 56% | [14]; at 50.0 µM 63.6% | [15]; at 1.2 µM -3% | [15]; at 3.7 µM 4% | [15]; at 11.0 µM 12% | [15]; at 33.0 µM 19% | [15]; at 100.0 µM 30%
active: [2]; at 33.0 µM 71% | [2]; at 100.0 µM 89%
